Screens (PubChem)
A selection: hits, their analogues and other compounds. The true share with any hit is near 3.4%.
Mcl1-Bid inh: disrupts binding of human Mcl-1 to Bid peptide; 0.97% of 220,000 active; Q07820; AID 1021; TR-FRET Mcl-1/Bid-Dy647 peptide binding, 1536-well; inhibition, % at 21.7 µM;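 active = compounds that cut the binding signal by more than half at the single screening dose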;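 note: His-tagged Mcl-1 with europium anti-His antibody binding Bid BH3 peptide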
Mcl-1 Bim block: disrupts Bim peptide binding to human Mcl-1; Bead-based flow cytometry, Bim peptide-Mcl-1 binding; inhibition, % at 10 µM; 0.1% of 190,000 active; in the data active = inhibition above about 40%
eIF4E 4G PPI: eIF4E/eIF4G interaction inhibition in translation initiation. P63073+Q04637. TR-FRET eIF4E-eIF4GI(517-606) binding, 2 h. inhibition, % at 21.7 µM. 0.37% of 220,000 active
p47phox inh: inhibitors of human p47phox binding; P14598; p47phox/p22phox peptide binding, fluorescence polarization, 2 h; inhibition, % at 24.7 µM; 0.53% of 220,000 active; AID 1274
Target sequence (P14598 whole entry, looked up): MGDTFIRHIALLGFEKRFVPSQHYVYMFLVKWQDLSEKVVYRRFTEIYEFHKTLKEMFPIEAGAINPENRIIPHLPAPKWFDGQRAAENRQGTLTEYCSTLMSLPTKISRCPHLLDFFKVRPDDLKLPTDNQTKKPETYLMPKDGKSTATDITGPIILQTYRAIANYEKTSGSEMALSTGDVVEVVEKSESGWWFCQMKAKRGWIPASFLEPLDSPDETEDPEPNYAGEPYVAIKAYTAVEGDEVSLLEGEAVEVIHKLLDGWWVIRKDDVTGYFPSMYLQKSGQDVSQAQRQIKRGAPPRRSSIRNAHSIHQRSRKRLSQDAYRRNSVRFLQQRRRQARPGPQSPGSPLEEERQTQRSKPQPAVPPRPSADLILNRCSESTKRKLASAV
14-3-3 Bad PPI: disrupts binding of bovine 14-3-3 zeta to phospho-Bad peptide. TR-FRET 14-3-3zeta/Dy647-pBad peptide displacement, 1 h. inhibition, % at 21.7 µM. 0.71% of 220,000 active. AID 781;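 active = inhibition above about 70%, limit read from the data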
Target sequence (P63103 whole entry, looked up): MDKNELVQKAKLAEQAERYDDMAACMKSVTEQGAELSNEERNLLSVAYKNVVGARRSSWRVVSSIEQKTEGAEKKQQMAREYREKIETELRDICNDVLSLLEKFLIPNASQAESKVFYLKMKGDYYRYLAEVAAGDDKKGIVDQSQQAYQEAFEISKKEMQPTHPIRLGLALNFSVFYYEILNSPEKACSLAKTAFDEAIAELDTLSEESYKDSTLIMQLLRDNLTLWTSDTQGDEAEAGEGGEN
Mcl1 Noxa PPI: disrupts binding of human Mcl-1 to Noxa peptide; Q07820; TR-FRET Mcl-1/Noxa peptide binding, 2 h; inhibition, % at 21.7 µM; 1.5% of 220,000 active;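 active = compounds that cut the protein-peptide binding signal by more than 50% relative to plate controls in a single-dose test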;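 note: His-tagged Mcl-1 with rhodamine Noxa BH3 peptide and terbium anti-His antibody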
Numbers stand for hits; 0 = inactive; - = no result shown; [ ] = another dose, or the depositor's remark.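 Rule for the calls, unless noted: active = inhibition above about 30% (limit read from the data); inactive = the rest.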

SMILES | Mcl1-Bid inh | Mcl-1 Bim block | eIF4E 4G PPI | p47phox inh | 14-3-3 Bad PPI | Mcl1 Noxa PPI
COc1ccc(CCNS(=O)(=O)c2cc(C(=O)O)c(Cl)cc2Cl)cc1 | 0 | 0 | 0 | 0 | 0 | 0
NC(=S)NNC(=O)c1cccc(Cl)c1 | 0 | - | 0 | 0 | 0 | 0
COc1ccc(C(=O)NCc2nnc(SCC(=O)N3CCCCC3)o2)cc1OC | 83 | 0 | 0 | 0 | 0 | 0
COc1ccc2c(c1)S/C(=C\C(=O)c1ccncc1)N2C | 0 | 0 | 0 | 0 | 0 | 66
O=C(Nc1nc2ccccc2s1)c1ccc(Cl)s1 | 0 | 0 | 0 | 0 | 0 | 0
CCc1nc(-c2ccccc2)c2ccccn12 | 0 | 0 | 0 | 0 | 0 | 62
COc1ccccc1C(=O)Nc1ncc2c(n1)CC(c1ccco1)CC2=O (stereo not given) | 0 | 0 | 0 | 0 | 0 | 54
Cc1ccc(C2=Nc3cccnc3C(c3ccccc3)=NN2)cc1 | 0 | 0 | 0 | 0 | 0 | 0
COc1ccc(C(=O)NCC(=O)N2CCCCC2)cc1OC | 0 | 0 | 0 | 0 | 0 | 0
C1CCN=C(Nc2nn[nH]n2)CC1 | 0 | 0 | 0 | 0 | 71 | 0
COc1cc(C(=O)NC2(C(F)(F)F)NC(=O)N(CCCc3ccccc3)C2=O)cc(OC)c1OC (stereo not given) | 63.8 | 0 | 0 | 0 | 0 | 0
CCOCCCn1c(=S)[nH]c2cc(C(=O)NCCCN(CC)CC)ccc2c1=O | 0 | 0 | 0 | 0 | 0 | 0
Cc1ccc(C#CC[N+](C)(C)CC#Cc2ccccc2)cc1 | 0 | 0 | 0 | 0 | 0 | 0
Cc1ccc(C(=O)Oc2ccc(C(=O)COC(=O)C3CC(=O)N(Cc4ccco4)C3)cc2)cc1 (stereo not given) | 57.0 | 0 | 0 | 0 | 0 | 0
CCN(CC)S(=O)(=O)c1ccc(NC=C(C#N)C#N)cc1 | 0 | - | 0 | 0 | 0 | 0
CC(C)CC(N)C(=O)OCc1ccc([N+](=O)[O-])cc1 (stereo not given) | 0 | - | 0 | 0 | 0 | 0
CC(=O)/C(C#N)=C1\NC(=O)C(Cc2ccccc2Cl)S1 (stereo not given) | 0 | 0 | 0 | 0 | 74 | 0
COC(=O)C1=COC(C)C2CN3CCc4c([nH]c5cc(OC)c(OC)cc45)C3CC12 (stereo not given) | 0 | - | 0 | 0 | 0 | 0
O=C(c1cc2cc([N+](=O)[O-])ccc2s1)N1CCOCC1 | 0 | 0 | 0 | 0 | 0 | 0
COc1ccc(/C=N/NC(=O)c2nc(-c3ccccc3)cc(-c3ccccc3)n2)cc1 | 0 | 0 | 0 | 0 | 0 | 0
O=C(/C=C1\C(=O)Nc2ccccc21)/C=C1\C(=O)Nc2ccccc21 | 92 | - | 0 | 0 | 93 | 102
COC(=O)c1cc(-c2ccc(S(=O)(=O)N3CCCCC3)cc2)c(C(F)(F)F)s1 | 0 | - | 0 | 0 | 0 | 0
N#Cc1c(-c2ccco2)cc(-c2ccc(F)cc2)nc1N | 0 | 0 | - | 0 | - | 65.3
CC(C)(C)c1cc(OS(C)(=O)=O)ccc1O | 0 | 0 | 0 | 31.5 | 0 | 0
COc1ccc(/C=N/NC(=O)c2nn(-c3ccccc3)c(=O)c3c(N)scc23)cc1 | 0 | 0 | 0 | 0 | 0 | 54.7
SMILES | Mcl1-Bid inh | Mcl-1 Bim block | eIF4E 4G PPI | p47phox inh | 14-3-3 Bad PPI | Mcl1 Noxa PPI
Cc1ccsc1-c1nc(CN(C)C(C2CC2)C2CC2)c(C)o1 | 0 | 0 | 0 | 0 | 0 | 0
O=C(CSc1nnc(-c2ccncc2)n1-c1ccc(F)cc1)NC(=O)NCc1ccco1 | 0 | 0 | 0 | 0 | 0 | 63
O=c1c2[nH]c3cccc(Cl)c3c2ncn1Cc1ccco1 | 0 | - | 0 | 0 | 0 | 0
CC(C)C(=O)NNc1ccc(C(F)(F)F)cn1 | 0 | - | 0 | 0 | 0 | 0
CN(C)CCCNCC(=O)Nc1ccccc1N1CCOCC1 | 62 | 0 | 0 | 0 | 0 | 0
COc1ccc(-c2nn(-c3ccccc3)cc2/C=C(\C#N)C(N)=O)cc1[N+](=O)[O-] | 0 | 0 | 0 | 0 | 0 | 0
Cc1ccc(NC(=O)N(Cc2ccco2)Cc2cc3cc(C)cc(C)c3nc2Cl)cc1 | 0 | 0 | 0 | 160 | 0 | 0
O=C(Nc1ccc(N2CCCCC2)cc1)c1cccnc1Cl | 0 | 0 | 0 | 57 | 0 | 0
C/C(=C\c1ccccc1)C(=O)NCCc1ccccc1 | 0 | 0 | 0 | 0 | 0 | 0
COc1ccc(/C=N/n2c(-c3cc(C)[nH]n3)n[nH]c2=S)cc1 | 0 | - | 0 | 0 | 0 | 0
Cc1ccc2c(c1)c1c3n2CCN(C(=O)CN2CCN(C)CC2)C3CCC1 (stereo not given) | 0 | 0 | 0 | 0 | 0 | 0
COc1ccc(NCC(=O)N/N=C/C2CCCCC2)cc1 | 0 | - | 0 | 0 | 0 | 0
COc1ccc(Nc2nc(N)c([N+](=O)[O-])c(NCc3ccccc3)n2)cc1 | 0 | - | 0 | 0 | 0 | 51
CCC(CC)=N/N=C/c1c(O)n(CC)c2cc(C3=NNC(=O)CC3)ccc12 | 65.7 | 0 | 0 | 0 | 0 | 0
COc1cccc(/C=N/n2c(SC)nnc2-c2ccccc2)c1OC | 0 | 0 | 0 | 0 | 0 | 0
Cc1ccc(O)c(NC(=O)c2noc3c2CCc2ccccc2-3)c1 | 0 | 0 | 0 | 0 | 0 | 0
Cc1cc2nn(-c3cccc4ccccc34)nc2cc1N | 0 | 0 | 0 | 0 | 0 | 0
O=C(O)c1cc(N/N=C/c2ccc(N3CCOCC3)s2)ccc1Cl | 0 | 0 | 0 | 0 | 0 | 86
O=C(Cn1cc2c(n1)CCCC2)NCc1ccccn1 | 0 | 0 | 0 | 49 | 0 | 0
Cc1cc(C)c(C)c(S(=O)(=O)N2CCCCC2C(=O)O)c1C (stereo not given) | 0 | 0 | 0 | 0 | 0 | 0
CC1CC(C)CN(c2ncnc3c2cnn3Cc2ccc(Cl)cc2)C1 (stereo not given) | 0 | 0 | 0 | 0 | 0 | 64
COc1ccc(CN2CCN(C(=O)c3cccs3)CC2)cc1 | 0 | 0 | 0 | 0 | 0 | 0
O=c1c2ccccc2c(C=Nc2ccc(O)cc2)c(O)n1Cc1ccccc1 | 0 | - | 34 | 0 | 0 | 0
Cc1ccc(NC(=O)Nc2nnc(Cc3ccc([N+](=O)[O-])cc3)s2)cc1 | 51 | 0 | 0 | 0 | 0 | 0
O=C1C(Cl)=C(N2CCCCC2)C(=O)C(Cl)=C1c1cnc(N2CCCCC2)s1 | 65 | 62 | 37[fluorescence artefact?] | 0 | 0 | 109
C=CCn1c(O)c(N=NC(=O)CNC(=O)/C=C/c2ccco2)c2ccccc21 | 0 | 0 | 0 | 0 | 0 | 69.4
Cc1cc(C)cc(NC(=O)Oc2ccccc2N2CCCCC2)c1 | 0 | - | 0 | 0 | 0 | 51
CC(C)C(=O)Nc1ccc(NC(=O)c2cccc(F)c2)cn1 | 0 | 0 | 0 | 0 | 76 | 0
